# From PubChem
# Rows were chosen to be rich in hits. Some 3.5% of all compounds tested hit in one or more screens of this group.
# GPR151 activ – activators of human GPR151, primary screen, cell-based, PathHunter beta-arrestin, luminescence. G-protein coupled receptor 151 (Homo sapiens), Q8TDV0. PathHunter beta-arrestin GPR151 cells. activation, % at 11.2 µM. hit rate 1% among 650,000; in the data active means activation above about 4.9%;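 further: 0% = median of compound wells and 100% = cells with positive control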
# TEAD-YAP inh – TEAD-YAP interaction inhibition, primary screen, TEAD-YAP interaction inhibitor project, luminescence, HEK-TIYL cells | TEAD-Gal4/YAP UAS-luciferase luminescence | inhibition, % at 9.12 µM | hit rate 1.4% among 640,000 | AID 1259422, 2018; in the data active means inhibition above about 32%;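 further: 0% = median of test compound wells and 100% = reference inhibitor wells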
# MITF inh – MITF inhibitors, primary screen, biochemical, AlphaScreen, human; AlphaScreen MITF homodimerization, bead proximity signal; Microphthalmia-associated transcription factor (Homo sapiens), O75030; inhibition, % at 2.6 µM; AID 1259374, 2018; hit rate 0.91% among 650,000; in the data active means inhibition above about 50%;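 further: 0% = vehicle wells with protein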
# Target sequence (O75030 whole entry, looked up): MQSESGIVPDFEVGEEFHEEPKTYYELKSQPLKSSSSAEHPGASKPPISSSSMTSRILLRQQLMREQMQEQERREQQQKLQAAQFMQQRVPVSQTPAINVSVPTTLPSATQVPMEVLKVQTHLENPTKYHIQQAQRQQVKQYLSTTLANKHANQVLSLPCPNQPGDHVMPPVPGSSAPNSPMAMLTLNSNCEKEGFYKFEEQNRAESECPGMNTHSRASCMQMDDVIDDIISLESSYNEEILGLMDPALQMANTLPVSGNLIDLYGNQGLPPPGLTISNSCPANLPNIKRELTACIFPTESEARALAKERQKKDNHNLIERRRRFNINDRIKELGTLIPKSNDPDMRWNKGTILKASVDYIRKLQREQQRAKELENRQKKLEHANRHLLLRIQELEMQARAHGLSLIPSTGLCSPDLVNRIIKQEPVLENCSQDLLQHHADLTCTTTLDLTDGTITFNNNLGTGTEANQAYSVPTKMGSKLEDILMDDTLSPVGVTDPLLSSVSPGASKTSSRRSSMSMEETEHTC
# FBW7 act – FBW7 E3 ligase activators, primary screen, biochemical, AlphaScreen, human; AlphaScreen FBW7–phospho-cyclin E peptide binding, activator screen; normalized activity (activation), % at 26.1 µM; hit rate 0.13% among 650,000; AID 1259310, 2017; in the data active means normalized activity above about 1.9%;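 further: purified mutant Fbw7 with reduced substrate affinity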
# GPR151 conf act – GPR151 activators, triplicate retest, confirmation, cell-based, PathHunter beta-arrestin, luminescence. shares compounds with GPR151 activ. GPR151 PathHunter beta-arrestin cells, 90 min; % of EA-reagent control over plate median. activation, % at 11.2 µM. 6,700 tested, under 10 active. AID 1508609, 2020;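 active means mean percent activation across replicates above the confirmation screen cutoff of 4.91%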
# GPR119 ag – GPR119 activators in beta-arrestin cells, counter-screen for GPR151 activator project, cell-based, PathHunter beta-arrestin, luminescence, triplicate | shares compounds with GPR151 activ | 90 min; 0 = compound-well median, 100 = enzyme-acceptor control | activation, % at 11.2 µM | hit rate 0.3% among 6,700 | AID 1508611, 2020;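 active means mean percent activation in the counterscreen above 29.09%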;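 further: counterscreen on off-target GPR119 to flag nonselective hits from the GPR151 activator screen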
# Numbers without * were called inactive; . = not tested or not shown; ! = a repeat was not active.
SMILES,GPR151 activ,TEAD-YAP inh,MITF inh,FBW7 act,GPR151 conf act,GPR119 ag
Cc1ccccc1CNC(=O)CN(c1cccc([N+](=O)[O-])c1)S(C)(=O)=O,6.4*,2,6,0,0,-13
COc1cc2c(c(OC)c1)C(c1cc(OC)c(OC)cc1Br)CC(=O)N2 (stereo unspecified),5.1*,11,6,0,0,-2
C[C@@H](Nc1nc(-c2cccc3cccnc23)cnc1N)c1ccccc1,0,16,6,0,.,.
CC(C)(C)C1CCc2c(sc(NC(=O)c3nn4c(C(F)(F)F)cc(-c5ccccc5)nc4c3Cl)c2C#N)C1 (stereo unspecified),-1,-1,-5,0,.,.
COc1ccc(N2C(=O)CC(N(CCc3ccc(OC)c(OC)c3)C(=O)c3ccccc3)C2=O)cc1 (stereo unspecified),5.2*,3,-11,0,0,-7
CCOC(=O)C1=C(N)N(c2cccc([N+](=O)[O-])c2)C2=C(C(=O)CCC2)C1c1ccc(Cl)cc1 (stereo unspecified),0,-21,7,0,.,.
COc1cc(OC)cc(C(=O)NNC(=O)NC2CCCCC2)c1,7.3*,1,10,0,0,-4
CCNC(=O)CNS(=O)(=O)c1ccc(I)cc1,1,8,-1,0,.,.
Cc1ccc(C(=O)Nc2ccc(C(=O)CN3C(=O)CSC3=O)cc2)cc1,5.8*,-2,24,0,-1,-4
O=C(NNC(=O)c1ccc(Cl)s1)Nc1ccc2c(c1)OCO2,5.2*,-43,9,0,0,-5
Nc1ccc(O)c(-c2nc3cc(N)ccc3o2)c1,-6,-24,6,0,.,.
O=C(Nc1cccc(Cl)c1)O/N=C\c1ccncc1,5.2*,-11,-1,0,-1,2
O=C(NOC(=O)c1ccccc1Br)c1ccc(Cl)cc1,8.0*,8,-10,0,0,6
Cc1occc1C(=O)N1CCC(C)CC1,-1,5,-5,0,.,.
COc1cc2sc(=NC(=O)C3COc4ccccc4O3)n(C)c2cc1OC (stereo unspecified),6.6*,6,8,0,-1,4
CC1=C(C(=O)N2CCN(Cc3ccc4c(c3)OCO4)CC2)C2(CCC(C)CC2)OC1=O (stereo unspecified),6.5*,-2,11,0,0,-1
O=Cc1cn(CC(=O)NCCc2ccccc2)c2ccccc12,7.0*,13,-4,0,-1,-8
Cc1cc(OCC(=O)NCc2nc(-c3ccccc3)no2)cc(C)c1Br,11*,8,8,0,0,-5
COc1cc(C(=O)COC(=O)Cc2ccsc2)cc(OC)c1OC,0,8,-8,0,.,.
CCOc1ccc(CSc2n[nH]c(CC)n2)cc1,-1,-5,6,0,.,.
CCCCC1CN(CCC(=O)NCc2c(C)nn(CC)c2C)Cc2ccccc2O1 (stereo unspecified),7.5*,6,7,0,2,11
CC(=O)/C=C(/C)NC(CO)C(O)c1ccc([N+](=O)[O-])cc1 (stereo unspecified),-1,1,-3,0,.,.
O=C1CCC([N+](=O)[O-])C(c2ccc3c(c2)OCO3)N1 (stereo unspecified),7.7*,-2,-6,0,0,13
CC1CC(CC#N)(Cc2ccccc2)C(C)CN1C (stereo unspecified),2,-8,-1,0,.,.
O=C(Cc1ccccc1)Nc1cccc(-c2nnc(-c3cccc(NC(=O)Cc4ccccc4)c3)o2)c1,1,-5,-8,0,.,.
SMILES,GPR151 activ,TEAD-YAP inh,MITF inh,FBW7 act,GPR151 conf act,GPR119 ag
O=C(c1cccc([N+](=O)[O-])c1)N1CCCc2ccccc21,5.0*,-4,-1,0,1,-1
Cc1cc(Nc2ccc(N3CCOCC3)cc2)nc(Nc2nccc3ccccc23)n1,5.3*,81*,10,0,1,23
CCCC1CCc2c(sc(NS(=O)(=O)c3ccc(NC(C)=O)cc3)c2C(N)=O)C1 (stereo unspecified),10*,1,6,0,0,-9
COc1cc(-c2cn[nH]c2)cc2c(=O)[nH]c(C(N)c3ccc(Cl)cc3)nc12 (stereo unspecified),0,29,7,0,.,.
CCN(CC)c1ccc(NC(=O)C2CC3CCCN3C23C(=O)Nc2ccccc23)c(C)c1 (stereo unspecified),5.4*,-2,-3,0,0,5
COc1ccc(-c2cc(C(=O)NCC(C)C)no2)cc1OC,0,-42,-4,0,.,.
N#C/C(=C\c1cccn1-c1ccc(S(N)(=O)=O)cc1)c1nc2ccccc2s1,0,9,-11,0,.,.
O=C(Nc1ccc(S(=O)(=O)Nc2ncccn2)cc1)C(c1ccccc1)c1ccccc1,7.1*,-2,21,1,1,-7
COc1ccc(/C=C/C(=O)N2CCN(c3ccccc3OC)CC2)cc1,0,15,-4,0,.,.
CCc1ccc(C(=O)NC(CC(C)C)C(=O)Nc2cc(C)on2)cc1 (stereo unspecified),5.3*,0,3,0,0,-1
Cc1ccccc1CN1CCN(Cc2cccc3c2OCO3)CC1CCO (stereo unspecified),2,8,-2,0,.,.
CCN(CC)C(=O)C1CCCN(c2nccc(NCc3cccnc3)n2)C1 (stereo unspecified),1,1,-6,0,.,.
O=C(CN1C(=O)C2CCCCC2C1=O)N1CCN(C(c2ccccc2)c2ccccc2)CC1 (stereo unspecified),2,-6,-4,0,.,.
C/C(=N\Nc1nc2ccccc2[nH]1)c1cccc([N+](=O)[O-])c1,0,-31,-3,0,.,.
N#CC1=C(N)N(c2cccc(C(F)(F)F)c2)C2=C(C(=O)CCC2)C1c1ccc2c(c1)OCO2 (stereo unspecified),5.0*,-5,11,0,1,8
COc1cc(C)c2c(c1)O/C(=C\c1ccc(OC)c(OC)c1OC)C2=O,7.5*,-11,14,0,1,-6
CC(NC(=O)COc1ccccc1C#N)c1ccccc1 (stereo unspecified),-1,3,-6,0,.,.
O=C(N/N=C/c1ccc(O)cc1O)c1ccccc1Cl,-2,1,6,-1,.,.
CSc1nsc(NC(=O)Cc2n[nH]c(=O)c3ccccc23)n1,-1,-4,-4,0,.,.
COC(=O)c1ccc(NC(=O)CN(c2ccc(F)cc2)S(C)(=O)=O)cc1,-1,-11,1,1,.,.
